From PubChem BioAssay (EPA / NIEHS) come the findings set out here.

Results filed as inconclusive are left out. The source made the active and inactive calls. Rule for the calls: active = hit-call score of the fitted dose curve at least 0.9, where 1 is the maximum; inconclusive = response in the unintended direction; inactive = score below 0.9.

Sequence of human Acetylcholinesterase (AChE), ACHE (gene 43) (P22303 whole entry, looked up): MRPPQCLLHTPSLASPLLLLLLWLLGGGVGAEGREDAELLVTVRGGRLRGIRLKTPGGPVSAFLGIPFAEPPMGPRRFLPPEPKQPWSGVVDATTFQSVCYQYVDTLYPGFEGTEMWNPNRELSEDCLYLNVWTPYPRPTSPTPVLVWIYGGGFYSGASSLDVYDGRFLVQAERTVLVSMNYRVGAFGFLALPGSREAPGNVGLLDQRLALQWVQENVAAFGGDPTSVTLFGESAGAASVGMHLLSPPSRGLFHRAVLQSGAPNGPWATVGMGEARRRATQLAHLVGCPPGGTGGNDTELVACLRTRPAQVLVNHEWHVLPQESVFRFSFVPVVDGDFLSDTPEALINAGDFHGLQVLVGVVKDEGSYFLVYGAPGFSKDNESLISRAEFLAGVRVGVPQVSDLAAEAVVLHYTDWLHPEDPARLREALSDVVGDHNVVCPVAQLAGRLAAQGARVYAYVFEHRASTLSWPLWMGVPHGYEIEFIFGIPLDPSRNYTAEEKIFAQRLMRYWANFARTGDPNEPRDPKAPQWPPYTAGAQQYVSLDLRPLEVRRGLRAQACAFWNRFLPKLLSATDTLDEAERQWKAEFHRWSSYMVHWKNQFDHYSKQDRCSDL

The target in one test is Cytochrome P450 3A4 (Homo sapiens) (UniProt P08684). The test is described as follows: NVS_ADME_hCYP3A4: NovaScreen (NVS) CYP450-related Enzyme Activity (ADME) Assay for human CYP3A4 (AID 2283110). Put shortly: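 Compounds were first screened in duplicate at 10 uM against recombinant CYP3A4 produced in insect cells, then actives were run in concentration series. Enzyme activity was measured by fluorescence after 0.33 hour, with acetonitrile as baseline.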
Sequence of Cytochrome P450 3A4 (Homo sapiens) (P08684 whole entry, looked up): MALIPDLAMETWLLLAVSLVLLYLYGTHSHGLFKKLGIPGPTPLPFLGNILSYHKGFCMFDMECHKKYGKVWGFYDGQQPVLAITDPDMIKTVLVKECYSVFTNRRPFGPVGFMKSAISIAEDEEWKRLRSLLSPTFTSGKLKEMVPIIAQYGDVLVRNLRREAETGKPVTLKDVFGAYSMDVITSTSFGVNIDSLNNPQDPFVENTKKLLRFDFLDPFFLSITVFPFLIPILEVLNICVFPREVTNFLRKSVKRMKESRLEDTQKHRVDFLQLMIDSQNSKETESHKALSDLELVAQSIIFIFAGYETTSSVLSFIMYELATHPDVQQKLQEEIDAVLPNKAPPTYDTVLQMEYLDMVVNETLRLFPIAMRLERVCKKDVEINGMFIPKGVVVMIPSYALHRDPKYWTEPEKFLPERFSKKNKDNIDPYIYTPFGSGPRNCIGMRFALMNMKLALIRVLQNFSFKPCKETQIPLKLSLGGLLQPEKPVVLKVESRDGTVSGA
The term AC50 denotes the concentration at which the activity in the assay is half-maximal. Take `[Cl-].[Cl-].[Hg+2]`: the AC50 is 0.975 µM (active).

As to `CCOC(=O)[C@]1(c2ccccc2)Oc2ccccc2[C@@H]1N`, the AC50 was 6.56 µM (active).

Consider `CCCCCCCCn1sccc1=O`, for which the half-maximal activity concentration (AC50) was 8.75 µM (active).

On to `O=[N+]([O-])C(Br)(CO)CO`, for which the outcome was inactive.

Consider `CC(C)(C)C(O)(CCc1ccc(Cl)cc1)Cn1cncn1` (configuration not stated), for which the AC50 was 5.27 µM (active).

For the compound `O=C(Nc1ccccc1)c1ccccc1I`, the outcome was inactive.

Consider `N#CC(Br)(Br)C(N)=O`, for which the compound was called inactive.

On to `Oc1ccc2ccc3cccc4ccc1c2c34`, for which the concentration at half-maximal activity (AC50) is 6.74 µM (active).

Take `OCCOCCO`: the compound was classed as inactive.

Turning to `CO[C@@H]1[C@H](OC(=O)NC(=O)CCl)CC[C@]2(CO2)[C@H]1[C@@]1(C)O[C@@H]1CC=C(C)C`, the AC50 is 2.38 µM (active).

Regarding `O=C(N[C@H](c1ccccc1)[C@@H]1CN2CCC1CC2)c1c(Cl)ccc(C(F)(F)F)c1Cl`, the compound was classed as inactive.

With `Nc1ccc(Oc2ccc(N)cc2)cc1`, the AC50 is 7.04 µM (active).

The target in a further test is Cytochrome P450 2C19 (Homo sapiens) (UniProt P33261). The test is described as follows: NVS_ADME_hCYP2C19: NovaScreen (NVS) CYP450-related Enzyme Activity (ADME) Assay for human CYP2C19 (AID 2283113).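 For AC50: potency for inhibition seen as loss of fluorescent signal.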 In outline: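 Cell-free recombinant human CYP2C19 from insect cells, fluorescent substrate; activity read by fluorescence intensity 1 h after dosing. Primary screen in duplicate at 10 uM; actives retested in concentration series. Signal loss versus acetonitrile negative control.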
For the compound `[Cl-].[Cl-].[Hg+2]`, the AC50 was 0.812 µM (active).

For the compound `CCOC(=O)[C@]1(c2ccccc2)Oc2ccccc2[C@@H]1N`, the AC50 was 2.09 µM (active).

On to `CCCCCCCCn1sccc1=O`, for which the AC50 is 6.04 µM (active).

For `O=[N+]([O-])C(Br)(CO)CO`, the AC50 was 1.93 µM (active).

Consider `CC(C)(C)C(O)(CCc1ccc(Cl)cc1)Cn1cncn1` (configuration not stated), for which the AC50 is 0.698 µM (active).

For `O=C(Nc1ccccc1)c1ccccc1I`, the half-maximal activity concentration (AC50) is 4.95 µM (active).

With `CCNS(=O)(=O)C(F)(F)C(F)(F)C(F)(F)C(F)(F)C(F)(F)C(F)(F)C(F)(F)C(F)(F)F`, the AC50 was 9.65 µM (active).

For `Cc1cc(N=Nc2ccccc2C)ccc1N`, the AC50 was 2.69 µM (active).

As to `Nc1ccc(N=Nc2ccccc2)cc1`, the AC50 is 6.47 µM (active).

For the compound `COP(=S)(OC)SCN1C(=O)c2ccccc2C1=O`, the AC50 was 0.593 µM (active).

`CO[C@@H]1[C@H](OC(=O)NC(=O)CCl)CC[C@]2(CO2)[C@H]1[C@@]1(C)O[C@@H]1CC=C(C)C`: the AC50 was 2.21 µM (active).

In the case of `Nc1ccc(Oc2ccc(N)cc2)cc1`, the compound was called inactive.

A further test deals with human Acetylcholinesterase (AChE), ACHE (gene 43) (UniProt P22303). The experiment in a line: NVS_ENZ_hAChE: NovaScreen (NVS) Enzymatic Assay for human Acetylcholinesterase (AChE) (AID 2283129). In outline:
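Cell-free colorimetric enzyme-activity assay; compounds read 0.33 hour after dosing, loss of signal vs DMSO baseline. Primary screen in duplicate at 25 uM single concentration, with active compounds retested in concentration series.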
Consider `CCOC(=O)[C@]1(c2ccccc2)Oc2ccccc2[C@@H]1N`, for which the AC50 is 24.3 µM (active).

On to `O=[N+]([O-])C(Br)(CO)CO`, for which the AC50 was 29.5 µM (active).

As for `Oc1ccc2ccc3cccc4ccc1c2c34`, the AC50 is 7.92 µM (active).
